# This is a sample that favours compounds with a hit; in the whole collection about 3.4% have one here.
# MITF TRPM1 inh: inhibitors of MITF-driven TRPM1 promoter in melanoma cells; actives 0.83% (n = 330,000); AID 488899; inhibition, % at 12.5 µM; SK-MEL-5 TRPM1 promoter luciferase, 24 h;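 active means mean inhibition across replicates of 60% or more, whatever share of single replicates reaches that level; inconclusive means some that reach 60%, reason not given; inactive means mean inhibition across replicates below 60%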
# Shn3 inh set2: Schnurri-3 reporter inhibition in Clone20 osteoblasts; inhibition, % at 12.5 µM; Clone20 osteoblast Shn3 3'UTR firefly luciferase, 24 h; actives 0.52% (n = 360,000);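 active means mean inhibition of at least 75% with every replicate also reaching 75%; inconclusive means mean inhibition at least 75% but some replicate below; inactive means mean inhibition below 75%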;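 further: 0% = median of neutral control wells and 100% = pilot-screen positive control compound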
# TWEAK Fn14 block: blocks TWEAK-Fn14 interaction in a reporter cell assay. TWEAK-stimulated Fn14 reporter cells, luciferase luminescence, 8 h. inhibition, % at 10 µM. actives 2% (n = 360,000); in the data active means inhibition above about 50%
# HIF-2a block: blocks HIF-2a reporter activity; 786-0 RCC cells HIF-2a reporter, luciferase luminescence, overnight; inhibition, % at 18.8 µM; actives 0.72% (n = 360,000); AID 624352;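 active means inhibition of the luminescence signal of 40% or more relative to plate controls, in a single-dose primary screen at 18.75 µM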
# EBV LMP1 NFkB: inhibitors of Epstein-Barr LMP1-induced NF-kappaB reporter | LMP1-induced NF-kappaB luciferase reporter cells, luminescence | inhibition, % at 12.5 µM | actives 0.69% (n = 350,000); in the data active means inhibition above about 41%; inconclusive means no clear call, values can overlap the other calls;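 further: 0% = neutral control wells and 100% = reference inhibitor control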
# TROY NFkB inh: blocks TROY-dependent signaling in reporter cells | Q293 LMP1-TROYcd NF-kB luciferase reporter, 4 h | inhibition, % at 10 µM | actives 0.98% (n = 360,000) | AID 1347056;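 active means compounds whose plate-normalised and pattern-corrected inhibition of the luciferase reporter signal at the single screening dose is 50% or more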
# Starred values were filed as active, the others as inactive; ? = inconclusive; / = no result given.
SMILES,MITF TRPM1 inh,Shn3 inh set2,TWEAK Fn14 block,HIF-2a block,EBV LMP1 NFkB,TROY NFkB inh
CN(CC(=O)NCCN1CCOCC1)S(=O)(=O)c1ccc(Cl)cc1,-10,10,0,9,1,10
N#Cc1ccccc1NC(=O)C1SC(=Nc2ccccc2)C(C(=O)Nc2ccc(Cl)cc2)=C1N (stereo unspecified),72*,30,-7,-9,32,47
COc1ccc(-n2cc(-c3ccc(C)cc3)[n+]3c2SCC3)cc1,71*,79,35,10,25,29
CCN1CCCC1CNC(=O)c1cc2c(C)nc3ccccc3c2o1 (stereo unspecified),1,24,-16,3,-22,7
Cc1nc(NC(=O)COC(=O)C2CC3CCCC(C2)C3=O)c(Cl)cc1Cl (stereo unspecified),1,-10,18,-3,2,-29
Cc1cc(C)c(NC(=O)c2ccc3c(c2)NC(=O)C(C)S3)c(C)c1 (stereo unspecified),-3,-5,13,2,0,-1
COC(=O)[C@]12CCCCC=C1N(CCc1ccc(OC)c(OC)c1)C(=O)[C@H](CC(=O)NCCC(C)C)C2,/,/,/,4,/,/
Cc1ccc(C(=O)NCCN2CCC(n3c(=O)[nH]c4ccccc43)CC2)cc1F,/,/,-3,-1,/,-15
COCCCNc1ncnc2ccc(C)cc12,-25,74,39,-81,-2,55*
COC(=O)CN1C(=O)[C@H]2[C@@H](/C=C/c3ccccc3)N3C(=O)CN(Cc4ccccc4)C(=O)[C@@]3(C)[C@H]2C1=O,-1,1,19,9,6,-19
O=[N+]([O-])c1ccc(NS(=O)(=O)N2CCOCC2)cc1,/,-11,14,10,2,-2
Cc1ccccc1Nc1nnc(-c2ccc(C(=O)NCCO)cc2)c2ccccc12,14,16,11,17,25,-8
N#CNC(=Nc1cccc(F)c1)SCc1ccccc1F,11,18,0,-14,-4,59*
COC(=O)c1cc(OC)c(OC)cc1NC(=S)NC(=O)c1ccco1,-20,-2,74*,-8,6,7
c1ccc(-n2cnc3cc(NCc4ccccn4)ccc32)cc1,-23,-20,57*,-32,13,42
Cc1cc(C)c(NC(=O)c2cc(S(=O)(=O)N3CCOCC3)ccc2F)c(C)c1,0,-3,4,7,-6,13
COc1ccc(CCn2c(N)c(C(=O)NCc3ccco3)c3nc4ccccc4nc32)cc1,9,2,61*,-89,-12,65*
CCCCn1c(=O)[nH]c(=O)c2c1nc(-c1ccccc1F)n2Cc1ccccc1,-2,13,1,27,4,-16
C[C@@H](NC(=O)c1coc(=O)c(Br)c1)c1ccccc1,-6,16,87*,10,-54,9
CCc1nc(Sc2nnnn2-c2ccccc2)c2c3c(sc2n1)CCCC3,4,-1,93*,34,13,55*
NC1=NC(c2ccccc2)CC(=O)N1 (stereo unspecified),4,4,11,12,4,9
CCCCCCCCCCCCCCCC[N+](C)(C)CCN(Cc1ccc(OC)cc1)c1ncccn1,103*,77,12,86*,-9,39
CCn1cnc2sc(C(=O)Nc3ccc4c(c3)OCO4)c(C)c2c1=O,-76,-71,57*,-224,-11,/
FC(F)(F)c1cc(-c2ccco2)nc(-n2cnc3ccccc32)n1,6,-21,0,-22,-48,3
CCOc1ccc(NC(=O)c2ccc3c(c2)S(=O)(=O)N=C2CCCCCN23)cc1,/,1,-22,11,7,7
SMILES,MITF TRPM1 inh,Shn3 inh set2,TWEAK Fn14 block,HIF-2a block,EBV LMP1 NFkB,TROY NFkB inh
Cc1ccc(S(=O)(=O)N2CCN(C(=O)COC(=O)CC(C)c3ccccc3)CC2)c(C)c1 (stereo unspecified),4,-12,4,13,-6,-17
COc1cc2nc(N3CCNCC3)nc(N)c2cc1OC,36,-24,-172,10,-26,-23
COc1ccccc1CNC(=O)COC(=O)c1ccc2c(=O)n3c(nc2c1)CCCCC3,-5,-8,-25,-31,-3,-9
CC1=CC(=C2C(=O)c3ccccc3C2=O)C=C(C)N1C,-53,-99,10,-187,-18,-21
O=C(Nc1ccccc1Cl)c1cc(S(=O)(=O)N2CCCC(C(=O)O)C2)ccc1F (stereo unspecified),3,-26,88*,12,-1,6
C[C@H](O)[C@@H]1CN2CCc3c([nH]c4ccccc34)[C@@H]2C[C@@H]1N(C)C(=O)Nc1cccc2ccccc12,/,5,34,6,/,28
O=CNC1(c2ccccc2)CCCCC1,6,10,-6,7,0,15
CC(C)C(=O)NC(c1ccc(Cl)cc1Cl)c1ccc2cccnc2c1O (stereo unspecified),27,87*,103*,-116,?,-31
CCOc1cccc2c1OC1(C)CC2NC(=O)N1c1cccc(C(=O)NCc2ccccn2)c1 (stereo unspecified),5,-2,0,-1,-1,-1
COc1ccc(S(=O)(=O)N(C)C[C@H]2Oc3ccc(NS(=O)(=O)c4cccs4)cc3C(=O)N([C@H](C)CO)C[C@@H]2C)cc1,1,32,-10,-3,-3,5
O=C(CCc1nnc(-c2ccc(-c3ccccc3)cc2)o1)NCCc1ccccn1,18,14,25,40*,25,0
C=CCC[C@H](Cc1ccc(F)cc1)C(=O)OC[C@@H](Cc1c[nH]c2ccccc12)NC(=O)[C@H](CC=C)CC(=O)N(CCO)Cc1ccccc1,17,?,89*,-10,13,38
O=C(CSc1nc2ccccc2o1)Nc1nc2ccc(Br)cc2s1,-11,-6,-29,-30,-2,5
O=[N+]([O-])c1cccc(-c2cc(-c3cc(Br)ccc3O)[nH]n2)c1,-4,15,84*,-185,5,33
O=[N+]([O-])c1ccc(O)c(/C=N/Nc2ccccc2Cl)c1,-35,-27,11,-276,-38,69*
Clc1ccccc1/C=C/c1nc(-c2ccccn2)no1,?,/,102*,63*,73*,77*
COc1cccc2c1C1COC3C4CC(C(=O)O)C(C(C2)N13)N4C (stereo unspecified),-5,-10,61*,16,1,30
O=C(Cc1ccc(Cl)cc1Cl)Nc1ccncc1Cl,6,88*,26,-4,30,33
Cc1cc(NC(=O)CCC(=O)N(CC(=O)NC2CCCC2)c2ccc(Cl)cc2)no1,4,11,18,3,-4,0
CC(C)NC(=O)c1cc(C(=O)c2cc(Cl)ccc2O)coc1=N,11,7,69*,24,-12,21
CCOc1ccc(NC(=O)CC2C(=O)N(c3ccc(OCC)cc3)C(=S)N2C2CC2)cc1 (stereo unspecified),4,-7,17,4,-1,15
CCOC(=O)c1nc2sc(C)c(C)c2c(=O)[nH]1,12,-6,1,6,1,-19
CC(=O)N[C@H]1[C@H]([C@H](O)[C@H](O)CO)O[C@](O)(C(=O)O)C[C@@H]1O,-3,-1,7,3,8,-6
